Measurements reported in PubChem BioAssay.
Values without a mark were called inactive. No rule for the calls is given here.

Tested on: Aerobactin synthetase IucA (Klebsiella pneumoniae hvKP1)
Assay: Biochemical IucA enzyme inhibition primary screen of the Spectrum library (AID 1346200);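 also: 100% = wells without compound and 0% = wells lacking enzyme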
Conditions: malachite green pyrophosphate, A620, at 8 µM, stronger effect = lower value

SMILES	activity remaining
CO[C@H]1CC(O[C@@H]2/C(C)=C/C[C@@H]3C[C@@H](C[C@]4(CC[C@H](C)[C@@H](C5CCCCC5)O4)O3)OC(=O)[C@@H]3C=C(C)/C(=N/O)[C@H]4OC/C(=C\C=C\[C@@H]2C)[C@]43O)O[C@@H](C)C1O (stereo not given in full)	119%
COc1ccc2c(c1)OCc1c-2oc2cc(OC)ccc12	90.7%
O=C(NC1CCCCC1)NC1CCCCC1	71.2%
Nc1ccc(S(N)(=O)=O)cc1	116%
COc1cc(NS(=O)(=O)c2ccc(N)cc2)nc(OC)n1	90.2%
O=C1OC2(c3ccc(O)cc3Oc3cc(O)ccc32)c2ccccc21	111%
CC(=O)Oc1cccc2c1C(=O)c1c(OC(C)=O)cc(C(=O)O)cc1C2=O	102%
CC(Cc1cccc(C(F)(F)F)c1)NCCOC(=O)c1ccccc1 (stereo not given)	98.2%
O=C1O[C@H](C(O)CO)C(O)=C1O (stereo not given in full)	92.2%
CCC(=O)c1c(O)cc(O)cc1O	116%
CC(C)(O)CC[C@@H](O)[C@](C)(O)C1CC[C@@]2(O)C3=CC(=O)C4C[C@@H](O)[C@@H](O)C[C@]4(C)C3CC[C@]12C (stereo not given in full)	102%
C/C1=C\CC(C)(C)/C=C/CC2(C)OC2CC1 (stereo not given)	107%
C=C1CCC(OC(C)=O)/C(C)=C/C[C@@H]2[C@@H]1CC2(C)C (stereo not given in full)	103%
CNCc1ccccc1	108%
Cc1coc2c1C(=O)C(=O)c1c-2ccc2c1CCCC2(C)C	103%
O=c1c(O)c(-c2ccc(O)c(O)c2)oc2c(O[C@@H]3O[C@H](CO)[C@H](O)[C@@H](O)[C@H]3O)c(O)cc(O)c12	96.1%
CCCCC(=O)O[C@H]1CCC2C3CCc4cc(O)ccc4C3CC[C@@]21C (stereo not given in full)	97.5%
CC12CCCC(O)(C1)C1CC(C)(C)C1CC2 (stereo not given)	91.8%
Cc1c(N(C)C)c(=O)n(-c2ccccc2)n1C	123%
CC1=C2[C@@H](CC1)[C@@H](C)CC[C@@H]2/C=C(\C)C(=O)O	113%

SMILES	activity remaining
CC(C)c1cccc(O)c(=O)c1	123%
O=C(/C=C/c1ccc(O)c(O)c1)OC(Cc1ccc(O)c(O)c1)C(=O)O (stereo not given)	116%
COC(=O)[C@@H]1C(O)CC[C@H]2CN3CCc4c([nH]c5ccccc45)[C@@H]3C[C@@H]21 (stereo not given in full)	96.8%
CC(=O)O[C@H]1C[C@@H](OC(C)=O)C(C)(C)C2C[C@@H](OC(C)=O)[C@]3(C)C(CC[C@@]4(C)[C@H](c5ccoc5)OC(=O)[C@H]5O[C@]543)[C@]21C (stereo not given in full)	103%
CCn1cc(C(=O)O)c(=O)c2cc(F)c(N3CCN(C)CC3)cc21	109%
CO/N=C(/C(=O)NC1C(=O)N2C(C(=O)O)=C(COC(N)=O)CSC12)c1ccco1 (stereo not given)	92.5%
CC(N)CCCC(C)(C)O (stereo not given)	123%
COc1ccc(C(C)=O)c(O)c1	83.8%
C[C@@H]1[C@H]2[C@H](O[C@@H]3O[C@H](CO)[C@@H](O)[C@H](O)[C@H]3O)OC=C(C(=O)O)[C@H]2C[C@@H]1O	120%
CCCCC(CC)CN1CN(CC(CC)CCCC)CC(C)(N)C1 (stereo not given)	89.7%
CN1CCc2c(c3ccccc3n2Cc2ccccc2)C1	116%
COC(=O)C1=CO[C@@H](C)[C@@H]2CN3CC[C@@]4(C(=O)Nc5ccccc54)[C@@H]3CC12 (stereo not given in full)	107%
CC(=O)O[C@H]1CC[C@@]2(C)C(C[C@H](OC(C)=O)[C@@]3(C)C4=CC(=O)OC(c5ccoc5)[C@]4(C)CCC23)C1(C)C (stereo not given in full)	119%
C1N2CN3CN1CN(C2)C3	104%
CC(=O)Oc1cc(OC(C)=O)c2c(c1)O[C@H](c1ccc(OC(C)=O)c(OC(C)=O)c1)[C@H](OC(C)=O)C2	108%
O=C(O)c1nc2cc(Cl)c(Cl)cc2[nH]c1=O	92.7%
NC(N)=NS(=O)(=O)c1ccc(N)cc1	98.6%
CC(C)=CCOc1cc2oc(=O)ccc2cc1O	109%
CCCC(=O)O[C@]1(C(=O)CO)CCC2[C@@H]3CCC4=CC(=O)CC[C@]4(C)C3[C@@H](O)C[C@@]21C (stereo not given in full)	79%
C[C@]12CCC3c4ccc(O)cc4CCC3C1C[C@@H](O)[C@@H]2O (stereo not given in full)	99.6%
